# From PubChem BioAssay
# Shown are actives, neighbours in structure and some others; about 3.5% of the full set was active somewhere.
# TEAD-YAP inh – TEAD-YAP interaction inhibition; HEK-TIYL cells, TEAD-Gal4/YAP UAS-luciferase luminescence; inhibition, % at 9.12 µM; actives 1.4% (n = 640,000); AID 1259422; in the data active = inhibition above about 32%;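 also: 0% = median of test compound wells and 100% = reference inhibitor wells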
# MITF primary – blocks human microphthalmia-associated transcription factor; AlphaScreen MITF homodimerization, bead proximity signal; O75030; inhibition, % at 2.6 µM; actives 0.91% (n = 650,000); in the data active = inhibition above about 50%;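 also: 0% = vehicle wells with protein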
# GPR151 activ – human GPR151 activation; Q8TDV0; PathHunter beta-arrestin GPR151 cells, luminescence; activation, % at 11.2 µM; actives 1% (n = 650,000); in the data active = activation above about 4.9%;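 also: 0% = median of compound wells and 100% = cells with positive control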
# FBW7 activator – human FBW7 E3 ligase activation, primary screen | AlphaScreen FBW7–phospho-cyclin E peptide binding, activator screen | normalized activity (activation), % at 26.1 µM | actives 0.13% (n = 650,000) | AID 1259310; in the data active = normalized activity above about 1.9%;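 also: purified mutant Fbw7 with reduced substrate affinity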
# Target sequence (Q969H0 whole entry, looked up): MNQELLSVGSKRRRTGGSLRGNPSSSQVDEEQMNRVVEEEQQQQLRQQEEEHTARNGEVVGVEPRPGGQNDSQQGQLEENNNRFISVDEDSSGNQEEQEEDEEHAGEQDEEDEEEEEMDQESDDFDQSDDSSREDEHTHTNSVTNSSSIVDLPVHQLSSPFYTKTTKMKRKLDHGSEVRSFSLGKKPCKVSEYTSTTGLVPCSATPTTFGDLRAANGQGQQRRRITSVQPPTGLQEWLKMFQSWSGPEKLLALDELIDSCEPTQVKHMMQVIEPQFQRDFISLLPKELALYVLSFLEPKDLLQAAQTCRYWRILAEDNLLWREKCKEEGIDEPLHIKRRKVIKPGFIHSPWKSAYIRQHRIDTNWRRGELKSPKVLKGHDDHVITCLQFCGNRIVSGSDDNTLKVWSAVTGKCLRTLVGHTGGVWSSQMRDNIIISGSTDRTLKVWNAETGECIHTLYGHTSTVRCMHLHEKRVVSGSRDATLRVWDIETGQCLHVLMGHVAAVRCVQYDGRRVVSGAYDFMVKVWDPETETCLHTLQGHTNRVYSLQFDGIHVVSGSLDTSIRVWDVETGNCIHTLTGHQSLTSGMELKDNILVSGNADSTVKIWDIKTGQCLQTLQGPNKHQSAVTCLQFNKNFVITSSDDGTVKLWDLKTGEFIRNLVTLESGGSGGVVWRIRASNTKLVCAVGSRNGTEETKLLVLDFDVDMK
# Numbers without * were called inactive.
SMILES,TEAD-YAP inh,MITF primary,GPR151 activ,FBW7 activator
Cc1ccccc1OCC(=O)Nc1ccc(-c2cc3ccccc3oc2=O)c(C)c1,44.7*,13.3,-0.5,0.2
O=C(CSc1cc(N2CCOCC2)ncn1)c1cccs1,73.2*,0.7,-6.6,0.2
COC(=O)c1ccccc1NC(=O)c1ccc(NC(=O)CSCc2ccccc2)cc1,0.8,14.8,3.7,0.1
O=c1c(-c2cnn(-c3ccccc3)c2)coc2c(O)c(O)ccc12,-77.4,7.2,-0.1,-0.1
C#CCN(C)C(=O)c1c(C)nc2sccn12,10.3,19.3,0.0,1.9*
Cc1ccc(N2C(=O)c3ccccc3C2O)nc1 (centres undefined),78.0*,-0.5,-6.2,-0.3
Cc1cccc(-c2nnc(NC(=O)c3ccccc3F)s2)c1,-63.9,14.1,-0.1,1.9*
COc1ccc(CCNc2nc(Nc3ccncc3)nc3nc[nH]c23)cc1,44.2*,1.7,0.0,-0.1
CC1=NN(c2cccc(C(=O)O)c2)C(=O)/C1=C\c1ccccc1O,-24.8,56.7*,0.5,-1.1
O=[N+]([O-])CC(c1ccccc1)c1c[nH]c2ccccc12 (centres undefined),45.8*,0.0,0.3,-0.2
O=C(O)c1cccc2c1NC(c1ccccc1[N+](=O)[O-])C1CC=CC21 (centres undefined),-0.5,66.5*,0.0,-0.3
CCCNc1nc(Nc2ccccc2)nc2c1ncn2-c1ccsc1,54.9*,9.7,0.4,-0.1
O=C(CSc1nc2ccc(NC(=O)c3ccccc3C(=O)O)cc2s1)NCc1ccccc1,41.3*,5.2,-0.7,0.0
CC(C)(C)c1ccc(C(=O)Nc2ccc3oc(-c4ccc(C(C)(C)C)cc4)nc3c2)cc1,-6.9,8.6,1.2,0.1
c1cc(Nc2nc(Nc3ccc4c(c3)OCO4)c3ncn(-c4ccsc4)c3n2)ncn1,-25.1,-9.3,0.6,10.5*
CCOC(=O)C1CCN(Cc2ccc(F)cc2)CC1,10.3,19.1,0.0,-0.2
COc1ccc(S(=O)(=O)Oc2ccc(C=C3C(=O)NC(=O)NC3=O)cc2OC)cc1,53.3*,7.0,0.4,-0.3
CCC1CN(CC(=O)NC(CCn2ccnc2)c2ccccc2)Cc2cc(OC)ccc2O1 (centres undefined),1.9,10.0,-1.8,0.1
Cc1onc(-c2ccccc2Cl)c1C(=O)Nc1cccc2ccc(-n3ccnc3)nc12,18.9,-1.8,2.5,-0.2
COc1ccc(N/C=C(\C#N)C(N)=O)cc1,-2.5,-3.7,-0.4,0.0
COc1ccc(C(c2ccc3cccnc3c2O)N2CCCC2)cc1 (centres undefined),83.8*,19.4,-0.1,-0.2
Cc1ccoc1C(=O)Nc1ccc2ccccc2c1,40.6*,8.2,-9.1,0.0
COc1cc(CO)ccc1OCc1ccc(F)cc1Cl,-40.5,0.3,0.5,0.2
CSc1ccc(/C=C2\C(=O)ON=C2C)cc1,-2.7,78.7*,-0.4,0.5
N#Cc1cccc(-c2nc3cnccn3c2NCc2ccco2)c1,0.5,9.2,-0.1,0.1
SMILES,TEAD-YAP inh,MITF primary,GPR151 activ,FBW7 activator
COc1ccc2c(c1OC)C(=O)N1C(C(=O)O)Cc3c([nH]c4ccccc34)C21 (centres undefined),5.8,-8.0,-0.1,-0.1
CCOC(=O)c1c(NC(=O)c2c(OC)cccc2OC)sc(C(=O)OC)c1C,3.1,18.2,0.8,0.1
O=C1c2ccccc2C(=O)C2(O)OCCOC12O (centres undefined),-7.3,-2.4,-1.5,0.0
CN1CCN(c2ccc(-c3cc(C(=O)NCc4nc5ccccc5[nH]4)ccn3)cc2)CC1,87.7*,-0.5,-1.8,-0.1
CC(C)(C)c1ccc(OCC(=O)Nc2ncn[nH]2)c(Br)c1,7.3,10.4,-0.8,0.7
Cc1ccc(Oc2ccc(N3C(=O)c4cccc([N+](=O)[O-])c4C3=O)cc2)cc1C,32.7*,-6.1,0.9,-0.1
COc1ccc(-c2nc(C(N)=O)c3[nH]c(=O)n(-c4cccc(C)c4)c3n2)cc1,58.2*,15.1,-0.1,0.8
Cc1cccc(N(CC(=O)NCc2ccc(Cl)cc2)S(=O)(=O)c2ccccc2)c1C,-0.8,20.8,-0.7,0.4
COC(=O)c1ccc(-c2cnc3ccc(NC4CCC(O)CC4)nn23)cc1 (centres undefined),41.3*,-4.4,0.7,-0.4
Cc1ccc(CNC(=O)c2cnc3ccccn23)o1,-23.2,26.7,-1.1,2.1*
COc1ccc(OC)c(NC(=O)CSc2nnc(-c3cccc([N+](=O)[O-])c3)n2C)c1,0.6,0.0,0.1,-0.1
CC1=C(C#N)C(=O)NC(=O)/C1=C\c1ccc(-c2ccc(C(=O)OC(C)C)cc2)o1,-61.0,22.2,-1.5,0.0
CC(=O)c1ccc(-c2ccc(C(=O)NC3CCCCC3)c(NCc3cccnc3)n2)s1,-0.2,-13.4,-0.1,-0.2
O=S(=O)(N1CCCCCC1)N1CCN(c2ccccn2)CC1,-12.3,-14.4,1.5,0.1
O=C(N/N=C/c1c(O)ccc2ccccc12)c1cccnc1,81.1*,70.3*,-0.2,-0.3
C=CCN(C(=O)c1csnn1)C(C(=O)NC(C)(C)C)c1ccccc1 (centres undefined),-3.9,12.2,-0.1,0.0
CCOc1cc(/C=N/NC(=O)c2cc(C(C)C)[nH]n2)ccc1O,6.2,6.5,-1.3,0.1
O=C1/C(=C\c2cccs2)CC2CC1C/C(=C/c1cccs1)C2=O,1.6,24.0,-1.9,0.1
CC(C)(C)c1ccc(-c2nc3cc(NC(=O)c4ccc(-c5cccc([N+](=O)[O-])c5)o4)ccc3o2)cc1,34.0*,-13.4,1.2,0.0
CN(C)C(CNCC(=O)Nc1ccc2c(c1)CCC2)c1ccccc1 (centres undefined),-1.9,45.9,-1.5,-0.4
Cc1ccc2c(c1)c(=O)c1ccccc1n2CCCC(=O)N1CCCC1,12.5,-12.6,0.5,0.2
CCN1C=C(C(=O)OC)C(c2cccc(OCc3ccccc3)c2)C(C(=O)OC)=C1,-2.2,3.5,1.5,2.0*
COc1cccc(-c2cn3nc4c(nc3n2)CCCC4)c1,66.4*,-1.4,-7.6,0.2
CCOC(=O)c1c(NC(=O)CSc2nccn2C)sc2c1CCCCC2,-1.6,18.1,-0.1,0.0
Cc1cc(C)c(C(=O)/C=C/c2ccc([N+](=O)[O-])cc2)c(=O)[nH]1,2.7,17.4,-1.1,0.0
NCCOc1cc(C(=O)Nc2ccc3[nH]ncc3c2)ccn1,72.2*,4.6,-1.4,0.6
O=C(N/N=C/c1cccc2cccnc12)c1ccc(Cl)cc1,24.8,37.0,-1.3,0.1
Cc1ccccc1C(=O)O/N=C(\N)c1ccccn1,48.7*,9.4,-8.0,-0.1
O=C(NCCc1ccc(F)cc1)c1ccc([N+](=O)[O-])cc1,-62.0,13.9,0.2,0.1
O=C(c1ccc(CS(=O)c2ccc(Cl)cc2)o1)N1CCN(c2ccccn2)CC1 (centres undefined),7.5,24.3,-0.3,0.3
